Screens (PubChem)
HPGD inh: HPGD (human) dehydrogenase inhibition; P15428; purified HPGD, NADH fluorescence kinetic, PGE2 substrate; Potency, µM, most hits filed as inhibitors; hit rate 4.3% among 150,000
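NADH formation kinetics: reaction with 30 uM PGE2 and 1 mM NAD+ (final), 20 nM enzyme, Tris-HCl pH 8 with Tween 20, after 15 min compound preincubation at room temperature. Fluorescence change, last versus first of five reads.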
Tau fluor cs: counter-screen for tau fibril formation inhibitors | Potency, µM (top dose mostly 57.7 µM) | AID 1463 | tau K18 P301L Alexa594 fluorescence, heparin fibrillization | hit rate 0.93% among 280,000; active = well fitted curve in the direction sought with a large enough effect; inconclusive = small, poorly fitted or top-dose-only effect, or another doubt; inactive = no such curve, though single readings can be large; an effect the other way counts as inactive or inconclusive; note: nearly all actives have a fitted effect of over 55% in size
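Human K18 P301L tau (15 uM unlabeled plus 0.24 uM Alexa 594-labeled, final) in 100 mM sodium acetate pH 7 was mixed with compound and 20 uM heparin and incubated 6 hr at 37 C.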
Tau fibril ThT: inhibitors of human tau fibril formation, thioflavin T binding | Potency, µM (series often up to 57.4 µM), most hits filed as inhibitors | P10636 | AID 1460 | hit rate 2.1% among 270,000 | recombinant tau K18 P301L (four-repeat tau fragment), heparin-induced fibrillization, ThT fluorescence; active = well fitted curve in the direction sought with a large enough effect; inconclusive = small, poorly fitted or top-dose-only effect, or another doubt; inactive = no such curve, though single readings can be large; an effect the other way counts as inactive or inconclusive; note: nearly all actives have a fitted effect of over 55% in size
Target sequence (P10636 561-689 P618L limits assumed): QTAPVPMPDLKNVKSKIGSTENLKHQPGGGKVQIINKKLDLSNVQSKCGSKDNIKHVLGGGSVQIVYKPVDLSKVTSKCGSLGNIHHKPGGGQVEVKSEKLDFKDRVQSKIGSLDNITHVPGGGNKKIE
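Tau K18 P301L fragment (15 uM unlabeled plus 0.24 uM Alexa 594-labeled) in 100 mM sodium acetate pH 7 with compound, fibrillization induced by 20 uM heparin for 6 hr at 37 C. Thioflavin T (30 uM) added, fluorescence read after 1 hr (ex 450, em 510 nm).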
JMJD2E inh: inhibitors of human JMJD2E histone demethylase. B2RXH2. JMJD2E catalytic domain, FDH-coupled NADH fluorescence (FDH is formaldehyde dehydrogenase). Potency, µM (titrated, usually from 57.1 µM), actives largely listed as inhibitors. hit rate 1.6% among 230,000; note: nearly all actives have a fitted effect of over 50% in size
ALDH1A1 block: inhibitors of human aldehyde dehydrogenase 1A1; hit rate 7.3% among 220,000; AID 1030; Purified ALDH1A1, NADH fluorescence, propionaldehyde substrate; Potency, µM (doses to about 75.3 µM), hits mostly inhibitors
Target sequence (P00352 whole entry, looked up): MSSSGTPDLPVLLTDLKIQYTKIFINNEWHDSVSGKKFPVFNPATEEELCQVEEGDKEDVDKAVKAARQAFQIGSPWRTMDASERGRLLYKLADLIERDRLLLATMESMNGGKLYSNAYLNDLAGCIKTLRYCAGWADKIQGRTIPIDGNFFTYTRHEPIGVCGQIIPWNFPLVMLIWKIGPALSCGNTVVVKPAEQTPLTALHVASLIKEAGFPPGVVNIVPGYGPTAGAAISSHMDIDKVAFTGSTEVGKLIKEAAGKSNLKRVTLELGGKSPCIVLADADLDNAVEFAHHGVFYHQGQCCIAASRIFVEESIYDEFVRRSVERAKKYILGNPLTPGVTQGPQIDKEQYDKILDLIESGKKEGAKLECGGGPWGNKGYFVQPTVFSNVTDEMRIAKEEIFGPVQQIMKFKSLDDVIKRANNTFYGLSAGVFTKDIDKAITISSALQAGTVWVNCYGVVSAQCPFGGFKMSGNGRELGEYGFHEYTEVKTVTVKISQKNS
Tau FP inhib: inhibitors of human tau fibril formation | P10636 | K18 P301L tau heparin fibrillization, Alexa594 FP, 6 h | AID 1468 | hit rate 0.39% among 280,000 | Potency, µM (highest dose often 57.7 µM), usual class: inhibitors; active = well fitted curve in the direction sought with a large enough effect; inconclusive = small, poorly fitted or top-dose-only effect, or another doubt; inactive = no such curve, though single readings can be large; an effect the other way counts as inactive or inconclusive; note: nearly all actives have a fitted effect of over 55% in size
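Quantitative HTS format: compounds meet 15 uM recombinant K18 P301L tau and Alexa 594-tau tracer in 100 mM sodium acetate pH 7; 20 uM heparin triggers fibrillization at 37 C over 6 hr; FP gives the signal.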
A number is an active result; [ ] = remark or other dose. An excerpt weighted towards active compounds, which were near 9.9% of everything screened. Unless noted, calls come from the whole dose curve; as a rule, active = well fitted inhibition curve with a large enough effect (not every such curve was filed as active); inconclusive = small, poorly fitted or top-dose-only effect, or another doubt; inactive = no such curve, though single readings can be large or run the other way.

For Cc1cccc(/C=N/NC(=O)c2ccc(Br)cc2)c1 the results were HPGD inh inactive, Tau fluor cs inactive, Tau fibril ThT inactive, JMJD2E inh inactive, ALDH1A1 block inactive and Tau FP inhib inactive.
`CC(C)(C)c1ccc(CNc2cc(N3CCOCC3)ccc2[N+](=O)[O-])cc1` gave Tau fluor cs 4µM[quencher], Tau fibril ThT 7.1µM, JMJD2E inh inactive, ALDH1A1 block 1.6µM and Tau FP inhib 28µM.
`CCN(CC)c1ccc(NC(=O)COc2ccc(C#N)cc2)cc1S(=O)(=O)Nc1ccc(OC)cc1` gave HPGD inh inactive, Tau fluor cs inconclusive, Tau fibril ThT inactive, JMJD2E inh inactive, ALDH1A1 block inactive and Tau FP inhib inconclusive.
`O=C(NCCn1cc(SCc2ccc(C(F)(F)F)cc2)c2ccccc21)c1ccccc1F` gave Tau fluor cs inconclusive, Tau fibril ThT inconclusive and Tau FP inhib inactive.
COc1ccc(-c2csc(-c3[nH]cnc3N)n2)cc1 was read as Tau fluor cs 15.8µM[quencher], Tau fibril ThT 11.2µM, JMJD2E inh inactive, ALDH1A1 block 7.08µM and Tau FP inhib inactive.
Screening Cc1[nH]nc(N=CC2=C(O)CC(C)(C)CC2=O)c1-c1ccccc1 returned HPGD inh inactive, Tau fluor cs inactive, Tau fibril ThT inactive, JMJD2E inh inactive, ALDH1A1 block 28.2µM and Tau FP inhib inactive.
For Cc1nc(N2CCCCC2)sc1C(=O)c1cccc([N+](=O)[O-])c1 the results were Tau fluor cs inactive, Tau fibril ThT inactive, JMJD2E inh inactive, ALDH1A1 block 10µM and Tau FP inhib inactive.
For Cc1nc(S/C(=C/c2ccc(-c3cccc(Cl)c3)o2)C(=O)O)n[nH]1 the results were HPGD inh inactive, Tau fluor cs inactive, Tau fibril ThT 2.82µM, JMJD2E inh inactive, ALDH1A1 block inactive and Tau FP inhib inactive.
Cc1cccc(Oc2ccc(NC(=O)c3ccccc3C(=O)O)cc2)c1 was read as Tau fluor cs inactive, JMJD2E inh inactive and Tau FP inhib inactive.
Screening CC(=O)Nc1sc2c(c1C#N)CCC(C)C2 (stereo unspecified) returned Tau fluor cs inactive, Tau fibril ThT inactive, JMJD2E inh inactive, ALDH1A1 block inactive and Tau FP inhib inactive.
For O=C(C1=C(O)/C(=C/c2ccc(O)cc2)CCC1)C(F)(F)F the results were HPGD inh inactive, Tau fluor cs inconclusive, Tau fibril ThT 28µM, JMJD2E inh inconclusive, ALDH1A1 block 0.079µM and Tau FP inhib inconclusive.
Screening O=C(Cn1c(=O)n(-c2ccccc2)c(=O)c2ccc(C(=O)NCc3ccc4c(c3)OCO4)cc21)Nc1ccc(Br)cc1F returned Tau fluor cs inactive, Tau fibril ThT inactive and Tau FP inhib inconclusive.
Screening O=c1[nH]n(-c2cccc3cccnc23)c(=O)c2ccccc12 returned HPGD inh 25µM, Tau fluor cs inactive, Tau fibril ThT inactive, JMJD2E inh inactive, ALDH1A1 block inactive and Tau FP inhib inactive.
COc1cc(C=O)ccc1OCCSc1ccc(Cl)cc1 was read as HPGD inh 11.2µM, Tau fluor cs inactive, Tau fibril ThT inconclusive, JMJD2E inh inactive, ALDH1A1 block inconclusive and Tau FP inhib inactive.
Cc1ccn2c(=O)cc(COc3ccc(NC(=O)C(C)(C)C)cc3)nc2c1 was read as Tau fluor cs inactive, Tau fibril ThT inactive and Tau FP inhib inactive.
O=C(O)CSc1nc(-c2ccccc2)nc2c1oc1ccccc12 was read as HPGD inh inconclusive, Tau fluor cs inactive, Tau fibril ThT inactive, JMJD2E inh inactive, ALDH1A1 block inconclusive and Tau FP inhib inactive.
For CC(C)(C)NS(=O)(=O)c1ccc(CCC(=O)Nc2ccc3c(c2)OCO3)cc1 the results were HPGD inh inactive, Tau fluor cs inactive, Tau fibril ThT inactive, JMJD2E inh inactive, ALDH1A1 block 0.18µM and Tau FP inhib inactive.
`CC[C@]1(O)C[C@@H]2CN(CCc3c([nH]c4ccccc34)[C@](C(=O)OC)(c3cc4c(cc3OC)N(C=O)[C@H]3[C@@](O)(C(=O)OC)[C@H](C(=O)OC)[C@@]5(CC)C=CCN6CC[C@]43[C@H]65)C2)C1` gave HPGD inh inactive, Tau fluor cs inactive, Tau fibril ThT inconclusive, JMJD2E inh inactive, ALDH1A1 block inactive and Tau FP inhib inactive.
Sc1oc(-c2ccccc2)cc1C=Nc1ccccc1 was read as HPGD inh inactive, Tau fluor cs 17.8µM[quencher], Tau fibril ThT 8.91µM, JMJD2E inh inactive, ALDH1A1 block inconclusive and Tau FP inhib inactive.
`CC(=O)N1CCN(c2ccc(NCc3ccc4c(c3)OCO4)cc2)CC1` gave HPGD inh inactive, Tau fluor cs inconclusive, Tau fibril ThT 15.8µM, JMJD2E inh inconclusive, ALDH1A1 block inconclusive and Tau FP inhib inconclusive.
`Cc1cc(C(=O)N(C)C)sc1-c1ccccc1` gave HPGD inh 6.31µM, Tau fluor cs inactive, Tau fibril ThT inactive, JMJD2E inh inactive, ALDH1A1 block inactive and Tau FP inhib inactive.
Screening Cc1ccc(S(=O)(=O)NCc2ccc3c(c2)cc(C)n3C)cc1 returned HPGD inh inactive, Tau fluor cs inactive, Tau fibril ThT inconclusive, JMJD2E inh inactive, ALDH1A1 block 20µM and Tau FP inhib inactive.
CC1SC(c2cccc(Cl)c2)NC1=O (stereo unspecified) was read as HPGD inh inconclusive, Tau fluor cs inactive, Tau fibril ThT inconclusive, JMJD2E inh inactive, ALDH1A1 block 11.2µM and Tau FP inhib inactive.
For c1ccc2c(c1)[nH]c1nc(SCCN3CCOCC3)nnc12 the results were HPGD inh 32µM, Tau fluor cs inactive, Tau fibril ThT inactive, JMJD2E inh inactive, ALDH1A1 block inconclusive and Tau FP inhib inactive.
`O=C(O)CC/C(=N\Nc1ccc([N+](=O)[O-])cc1S(=O)(=O)N1CCOCC1)c1cccs1` gave Tau fluor cs inactive, Tau fibril ThT inconclusive, JMJD2E inh inactive and Tau FP inhib inactive.
Screening O=C(Nc1ccc(OC(F)F)cc1)Nc1cccc(C(F)(F)F)c1 returned HPGD inh inactive, Tau fluor cs inconclusive, Tau fibril ThT inactive, JMJD2E inh inactive, ALDH1A1 block inactive and Tau FP inhib 25.1µM.
Cc1ccc(-c2nnc(NCc3ccccc3)c3ccccc23)cc1 was read as HPGD inh 3.2µM, Tau fluor cs inactive, Tau fibril ThT inactive, JMJD2E inh inactive, ALDH1A1 block inactive and Tau FP inhib inactive.
CCN(CC)C(=O)Cn1c(=O)n(CCCCCC(=O)NCc2ccc3c(c2)OCO3)c(=O)c2sccc21 was read as Tau fluor cs inactive, Tau fibril ThT inactive and Tau FP inhib inactive.
Screening COC(=O)c1ccc(N=Nc2ccccc2)cc1 returned Tau fluor cs inactive, Tau fibril ThT 14.1µM, JMJD2E inh inactive, ALDH1A1 block inactive and Tau FP inhib inactive.
Screening N#Cc1ccc(COC(=O)c2ccc(N3CCCC3)c([N+](=O)[O-])c2)cc1 returned HPGD inh inactive, Tau fluor cs inconclusive, Tau fibril ThT inconclusive, JMJD2E inh inactive, ALDH1A1 block inconclusive and Tau FP inhib inactive.
Screening COC(=O)CNC(=O)COC(=O)c1ccc(Cl)nc1 returned Tau fluor cs inactive, Tau fibril ThT inactive, JMJD2E inh inactive, ALDH1A1 block inactive and Tau FP inhib inactive.
Screening COc1ccc(C(=O)NNC(=S)NC(=O)c2cc(-c3ccccc3)nc3ccccc23)cc1 returned HPGD inh inactive, Tau fluor cs inactive, Tau fibril ThT inconclusive, JMJD2E inh inconclusive, ALDH1A1 block inactive and Tau FP inhib inactive.
